Measurements taken from PubChem BioAssay (NCI).
Compounds without any hit were thinned out: in the full panel of roughly 83,000, 20% have a hit.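 How to read the values: 0–100, growth inhibition (40 = 60% inhibited); 0, no net growth; -100 to 0, cell death (-40 = 40% of starting cells died; -100 = all dead).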 A number with no mark means an inactive call. Activity calls are given as the source filed them. The calls were made as follows: active = growth percent below 10; inactive = the rest.

Tests used:
Experiment in all cases: NCI-60 one-dose screen, 48 h (100 = growth as untreated, 0 = no growth, -100 = all killed)
Conditions in all cases: 10 µM unless noted
NCI-H23 lung = system: NCI-H23 lung
NCI-H322M lung = system: NCI-H322M lung
HOP-62 NSCLC = system: HOP-62 NSCLC
NCI-H460 lung = system: NCI-H460 lung
HOP-92 NSCLC = system: HOP-92 NSCLC
NCI-H522 lung = system: NCI-H522 lung
A549/ATCC NSCLC = system: A549/ATCC NSCLC
786-0 renal = system: 786-0 renal
DU-145 prostate = system: DU-145 prostate
K-562 leukemia = system: K-562 leukemia
MALME-3M melanoma = system: MALME-3M melanoma
MDA-MB-231 breast = system: MDA-MB-231 breast
RXF 393 renal = system: RXF 393 renal
SF-268 CNS = system: SF-268 CNS
SF-295 CNS = system: SF-295 CNS
SF-539 CNS = system: SF-539 CNS
UACC-257 melanoma = system: UACC-257 melanoma
M14 melanoma = system: M14 melanoma
HCT-15 colon = system: HCT-15 colon
COLO 205 colon = system: COLO 205 colon

| SMILES | growth (NCI-H23 lung) | growth (NCI-H322M lung) | growth (HOP-62 NSCLC) [%] | growth (NCI-H460 lung) | growth (HOP-92 NSCLC) | growth (NCI-H522 lung) | growth (A549/ATCC NSCLC) | growth (786-0 renal) [%] | growth (DU-145 prostate) | growth (K-562 leukemia) | growth (MALME-3M melanoma) | growth (MDA-MB-231 breast) | growth (RXF 393 renal) | growth (SF-268 CNS) [%] | growth (SF-295 CNS) | growth (SF-539 CNS) | growth (UACC-257 melanoma) | growth (M14 melanoma) | growth (HCT-15 colon) | growth (COLO 205 colon) |
| --- | --- | --- | --- | --- | --- | --- | --- | --- | --- | --- | --- | --- | --- | --- | --- | --- | --- | --- | --- | --- |
| CCCN1CCN(c2ccc3nc(-c4ccc5nc(-c6cc(OC)ccc6OC)[nH]c5c4)[nH]c3c2)CC1 | 103% | 115% | 117 | 100% | 110% | 113% | 115% | 101 | 114% | -45.3% (active) | 139% | 107% | 93.3% | 106 | 104% | 96.2% | 110% | 111% | 62.1% | – |
| COc1cc2nc(NC3CCCC3)nc(NC3CCN(C(C)C)CC3)c2cc1OC | 88.7% | 100% | 89.3 | 71.8% | 47.8% | 62.6% | 75.7% | 80.7 | 74.8% | -4.9% (active) | 76.4% | 24.8% | 18% | 88.7 | 96.5% | 59.6% | 79.9% | -80.4% (active) | 79.2% | – |
| COc1ccc2occ(C3=C(c4c[nH]c5ccccc45)C(=O)NC3=O)c2c1 | 62.2% | 79% | 41.6 | 22.5% | 67.2% | 33% | 40.8% | 74.7 | 92.1% | 21.6% | 46.7% | 28% | 34.5% | 52 | 35.6% | 51.8% | 76.3% | 27.3% | 24.1% | – |
| CCOc1ccc(Nc2ccnc3cc(Cl)ccc23)cc1 | -3.27% (active) | -0.617% (active) | 24.5 | 5.71% (active) | -25% (active) | -35.4% (active) | 1.55% (active) | 19.1 | – | 9.05% (active) | -25.2% (active) | -31.6% (active) | 3.65% (active) | 22.7 | -53% (active) | 24.4% | -33.6% (active) | 14.7% | 17.2% | -91.1% (active) |
| O=C(Cn1cc(COc2ncnc3c2cnn3-c2ccccc2)nn1)Nc1ccccn1 | 96.6% | 93.6% | 91.5 | 101% | 75.2% | 87.6% | 94.2% | 104 | 101% | 96.7% | 94.5% | 85.2% | 112% | 92.9 | 102% | 89.1% | 98.4% | 97.4% | 101% | – |
| COc1ccc(C2=C(c3cccc(OC)c3)C(=O)c3ccc(C)nc3C2=O)cc1 | 37.5% | 76.4% | 34.4 | 13.4% | 80% | 40.9% | 40.8% | 67.8 | 54.3% | 19.9% | 52.4% | 29.4% | 33.3% | 48 | 56.2% | 43% | 67.8% | 42% | 18.6% | – |
| COc1cccc2c(=O)c3c(sc12)c(NCCCNCCO)nc1ccccc13 | 63.1% | 53.4% | 44.4 | -75.1% (active) | 10.2% | 60.9% | 34.5% | 56.3 | 41.4% | -46.9% (active) | 81.2% | 23.9% | 44.5% | 48.2 | 73% | 64.9% | 84.5% | 41.9% | 25.6% | – |
| Cc1cccc2c(=O)c3c(sc12)c(NCCCNCCO)nc1ccccc13 | 55% | 63.3% | 41.6 | 19.3% | 29.4% | 58.6% | 39.4% | 52.8 | 35% | -51.3% (active) | 26.9% | -1.61% (active) | 43.3% | 52.1 | 74.7% | 59.4% | 91.6% | 35.1% | 0.41% (active) | – |
| O=[N+]([O-])c1cc2c(ccc3occc32)o1 | 39.5% | 61% | 63.5 | -28.2% (active) | 26.6% | 25.7% | 26.1% | 71.3 | -7.23% (active) | 11.9% | -33.1% (active) | 17.3% | -2.62% (active) | 18.5 | -34.9% (active) | 33.5% | -20.1% (active) | -8.26% (active) | 12.1% | – |
| CC(=O)c1ccc(Nc2nc(NCCO)nc(Nc3ccc(Cl)cc3)n2)cc1 | 99.1% | 97.1% | 100 | 93.6% | 86.4% | 81.2% | 85.6% | 104 | 94.8% | 78% | 93.5% | 82.5% | 67.2% | 91.9 | 97.8% | 87.2% | 88.4% | 114% | 73.9% | – |
| CCCSC1=NC2C(N(CC)C(=O)N2CC)N1/N=C/C=C/c1ccccc1[N+](=O)[O-] (centres undefined) | 46.5% | 57.5% | 49.8 | 5.1% (active) | 102% | 0.595% (active) | 35.8% | 33.4 | 19.8% | 8.86% (active) | 74.3% | 22.6% | 0.465% (active) | 48.1 | 12.9% | -11.9% (active) | 70.8% | 1.77% (active) | 16.1% | – |
| COc1ccc2c(c1)C=C1CSCC3=Cc4cc(OC)ccc4OC13O2 | 18.7% | 49.2% | 38.2 | 6.88% (active) | 44.9% | 15.1% | 23.6% | 38.6 | 17.7% | 11% | 45.2% | 16.4% | 5% (active) | 41.1 | 2.44% (active) | -25.4% (active) | 74.7% | 17.2% | 18.2% | – |
| CNCCNc1nc2ccccc2c2c(=O)c3cc(F)ccc3sc12 | 90.9% | 42.4% | 46 | -65.8% (active) | 19.2% | 33.8% | -56.3% (active) | 42.5 | 12% | -47.1% (active) | 68.1% | 19.5% | 62% | 44.3 | 95.2% | 71.6% | 54.4% | 1.91% (active) | 13.6% | – |
| COc1c(B(O)O)cccc1-c1nc2ccc3[nH]ncc3c2c2c1C1CCC2C1 (centres undefined) | 85.1% | 84.2% | 65.7 | 51% | 108% | 59.5% | 26.6% | 52.6 | 72.3% | 55.6% | 136% | 71.2% | 28.5% | 67.4 | 86% | 28% | 101% | 84% | 49.6% | – |
| COc1ccc(/C=C/C(=O)c2c(C)nc3ccccc3c2/C=C/c2ccccc2)cc1O | 50.6% | 42.3% | 88.6 | 22.8% | 65.6% | 14.9% | 39.5% | 99.4 | 45.7% | 20.9% | 86.3% | 52.7% | 64.1% | 57.7 | 90.8% | 81.7% | 68.7% | 15.9% | 39.1% | – |
| O=C(/C=C/c1ccccc1)c1ccc(Nc2nc(NCCO)nc(Nc3ccc(Cl)cc3)n2)cc1 | 82.7% | 91.6% | 93.2 | 81% | 96.2% | 83.3% | 64.6% | 83.9 | 73.6% | 36.1% | 98.7% | 71.4% | 73.2% | 73.8 | 96.1% | 73% | 94.7% | 99.9% | 8.55% (active) | – |
